Bioassay records from PubChem BioAssay.
The entries come from a sample that favours hits as a whole.
Shiga inhibitor – inhibitors of Shiga toxin in Vero cells; Vero cells, Shiga toxin protein synthesis inhibition reporter; inhibition, % at 38.7 µM; 290,000 compounds, 9.2% hits; AID 2315; in the data active = inhibition mostly above about 28%, no sharp cut-off; inactive = mostly below about 43%; also: 0% is about no effect
Sm TGR inh – blocks Schistosoma mansoni thioredoxin glutathione reductase; Q962Y6; 360,000 compounds, 3% hits; purified TGR, DTNB reduction, TNB absorbance 405 nm; Potency, µM (titrated, usually from 114 µM), inactives show top-dose activity change, negative = inhibition, actives largely listed as inhibitors; also: potency is read from the fitted curve at half-maximal effect; % is scaled to controls: 0 for no effect and ±100 for the full control effect; nearly all actives have a fitted effect of over 60% in size
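First, TGR (20 nM dispensed) and NADPH were mixed with compound. Second, a 15 min room-temperature incubation followed. Third, further NADPH and then DTNB were added to start the reaction. Finally, TNB absorbance was monitored kinetically.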
CHX counter – affects cycloheximide protein synthesis inhibition readout, counter-screen; cell reporter, cycloheximide protein synthesis inhibition counterscreen; max response, %; 300,000 compounds, 12% hits; AID 2314; in the data active = max response mostly above about 13%, no sharp cut-off; inactive = mostly below about 14%; also: read at 38.3 µM for the half of the compounds with a filed dose; 0% is about no effect
FBPA Giardia inh – blocks Giardia fructose-bisphosphate aldolase activity. A8B2U2. purified Giardia FBPA. Potency, µM (top dose mostly 59.6 µM), for inactives: at the highest dose activity, negative = inhibition, hits mostly inhibitors. 290,000 compounds, 0.71% hits. AID 2451; also: potency is read from the fitted curve at half-maximal effect; % is scaled to controls: 0 for no effect and ±100 for the full control effect; nearly all actives have a fitted effect of over 55% in size
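Giardia FBPA (40 nM reagent) was preincubated 10 min at RT with compound (up to 57.5 uM final), then substrate plus GAPDH/TPI/NAD/arsenate coupling system with diaphorase/resazurin was added; resorufin fluorescence (525/598 nm) was read after 20 min.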
LmPK inh – blocks Leishmania mexicana pyruvate kinase activity | 290,000 compounds, 0.37% hits | Potency, µM (titrated, usually from 57.5 µM), without a hit: at the highest dose activity change, negative = inhibition, most hits filed as inhibitors | Q27686 | purified LmPK, Kinase-Glo ATP luminescence, 1 h | AID 1721; also: potency is read from the fitted curve at half-maximal effect; % is scaled to controls: 0 for no effect and ±100 for the full control effect
Target sequence (Q27686 whole entry, looked up): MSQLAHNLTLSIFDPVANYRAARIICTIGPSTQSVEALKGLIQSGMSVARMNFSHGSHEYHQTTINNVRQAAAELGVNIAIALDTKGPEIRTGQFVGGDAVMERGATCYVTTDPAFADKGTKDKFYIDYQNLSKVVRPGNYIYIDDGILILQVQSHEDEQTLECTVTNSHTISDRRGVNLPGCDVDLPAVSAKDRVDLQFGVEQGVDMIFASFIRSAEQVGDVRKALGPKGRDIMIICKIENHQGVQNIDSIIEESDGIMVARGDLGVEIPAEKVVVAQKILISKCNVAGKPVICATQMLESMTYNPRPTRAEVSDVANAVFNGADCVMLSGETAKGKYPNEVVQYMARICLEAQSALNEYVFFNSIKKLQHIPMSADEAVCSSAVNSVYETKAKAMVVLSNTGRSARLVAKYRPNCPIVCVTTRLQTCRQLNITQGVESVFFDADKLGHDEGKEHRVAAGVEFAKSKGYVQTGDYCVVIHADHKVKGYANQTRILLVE
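ATP generated from ADP (0.1 mM) and PEP (0.5 mM) by 0.1 nM LmPK over 1 h at room temperature (pH 7.2 imidazole buffer) was detected by coupled luciferase luminescence. Values were normalized to uninhibited and no-enzyme wells.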
Tb PYK inh – inhibitors of Trypanosoma brucei pyruvate kinase; TbPYK enzyme, Kinase-Glo Plus ATP luminescence, 45 min; Potency, µM (doses to about 76.8 µM), for inactives: at the top dose activity, negative = inhibition, hits mostly inhibitors; 410,000 compounds, 0.12% hits; AID 624173; also: potency is read from the fitted curve at half-maximal effect; % is scaled to controls: 0 for no effect and ±100 for the full control effect; nearly all actives have a fitted effect of over 50% in size
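Enzyme and substrate buffer are dispensed first and compound is pin-transferred. ADP at 130 uM final then starts the reaction, which runs 45 min at room temperature. Detection reagent is added for 10 min before luminescence is imaged.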
* hit, by the source's call; [ ] = dose if it differs, or a comment. Unless noted, calls follow the shape of the dose curve; as a rule, active = well fitted curve in the direction sought with a large enough effect; inconclusive = small, poorly fitted or top-dose-only effect, or another doubt; inactive = no such curve, though single readings can be large; an effect the other way counts as inactive or inconclusive.

How did CN(C)S(=O)(=O)N1CCc2ccc(NC(=O)c3ccccc3Cl)cc2C1 do in these assays?
Shiga inhibitor: 14; Sm TGR inh: 10%; CHX counter: 11*; FBPA Giardia inh: 1%; LmPK inh: -1%; Tb PYK inh: 2%

Results for Cc1nc(NC(=O)CSc2nnc(-c3ccc4c(c3)OCO4)o2)c(Cl)cc1Cl ?
Shiga inhibitor: active; Sm TGR inh: 2%; CHX counter: 19*; FBPA Giardia inh: 1%; LmPK inh: 0%; Tb PYK inh: 0%

How did COc1nc(-c2ccc(C)cc2)ccc1-c1noc(-c2ccccc2Br)n1 do in these assays?
Sm TGR inh: 4%; Tb PYK inh: 1%

How did O=C(NC(=S)N1CCCc2ccccc21)c1ccco1 do in these assays?
Shiga inhibitor: 82*; Sm TGR inh: 28µM*; CHX counter: 33*; FBPA Giardia inh: 1%; LmPK inh: 5%; Tb PYK inh: 1%

Results for CCOc1ccc(C(=O)OC(C)CN2CCCCC2)cc1 (configuration not stated) ?
Shiga inhibitor: 26*; Sm TGR inh: 3%; CHX counter: 10; FBPA Giardia inh: inconclusive; LmPK inh: -4%; Tb PYK inh: -4%

What do the screens show for `CCN(CCn1cccn1)Cc1nc(-c2ccc(OC)cc2)no1`?
Shiga inhibitor: 14; CHX counter: 4; FBPA Giardia inh: -3%; LmPK inh: -6%; Tb PYK inh: 1%

What do the screens show for `COc1ccc(-c2nc3ccc(C)cn3c2Cc2cccc(Cl)c2)cc1OC`?
Tb PYK inh: 2%

How did CCOC(=O)C1CCCN(C(=O)c2ccc3oc(CCc4ccccc4)nc3c2)C1 (configuration not stated) do in these assays?
Shiga inhibitor: 38; Sm TGR inh: -18%; CHX counter: 39*; LmPK inh: 2%; Tb PYK inh: 3%

Results for O=C(c1ccco1)N1CCN(c2nc3ccc(Cl)cc3s2)CC1 ?
Sm TGR inh: 5%; Tb PYK inh: -3%

What do the screens show for `COc1cc(NS(=O)(=O)c2ccc3c(c2)CC(C)N3C(=O)C2CCC2)cc(OC)c1OC` (configuration not stated)?
Sm TGR inh: -2%

What do the screens show for `O=C(O)COc1ccccc1/C=N/NC(=O)c1ccc2c(c1)OCCO2`?
Shiga inhibitor: -9; Sm TGR inh: 4%; CHX counter: -4; LmPK inh: -14%; Tb PYK inh: -5%

How did Cc1ccccc1NC(=O)Nc1nc(C2CCC(=O)N2)cs1 (configuration not stated) do in these assays?
Tb PYK inh: -4%

How did Cc1ccc(C2C3CSCC=C3C(C#N)=C(N)C2(C#N)C#N)cc1 (configuration not stated) do in these assays?
Shiga inhibitor: -8; Sm TGR inh: inconclusive; CHX counter: 0; FBPA Giardia inh: inconclusive; LmPK inh: 2%; Tb PYK inh: -10%

Results for Cc1ccc(C(=O)NNC(=O)Cc2cccs2)cc1 ?
Shiga inhibitor: 29; Sm TGR inh: 6%; CHX counter: 20*; FBPA Giardia inh: 1%; LmPK inh: 0%; Tb PYK inh: 5%

Results for C#CCCCO/N=C1/C[C@@H](O)[C@@H](O)[C@@H]2[C@@H]3C(=O)N(Cc4ccccc4)C(=O)[C@H]3CC[C@H]12 ?
FBPA Giardia inh: -3%[12.9 µM]

How did CC(=O)Nc1ccc2cc3ccc(NC(C)=O)cc3nc2c1 do in these assays?
Shiga inhibitor: 30; Sm TGR inh: -9%; CHX counter: 21*; FBPA Giardia inh: inconclusive; LmPK inh: 3%; Tb PYK inh: 4%

How did COc1cccc(NC(=S)NC(=O)/C=C/c2ccco2)c1 do in these assays?
Shiga inhibitor: 58*; Sm TGR inh: 10µM*; CHX counter: 31*; FBPA Giardia inh: inconclusive; LmPK inh: 12%; Tb PYK inh: -13%

How did C/C(=N\N1CCN(c2ccccc2)CC1)c1ccncc1 do in these assays?
Shiga inhibitor: 46*; CHX counter: 22*; FBPA Giardia inh: 3%; LmPK inh: 2%; Tb PYK inh: -5%

How did Cc1cc(C(=O)COc2ncnc3sccc23)c(C)n1C do in these assays?
Shiga inhibitor: 134*; Sm TGR inh: -21%; CHX counter: 31*; FBPA Giardia inh: -3%; LmPK inh: -3%; Tb PYK inh: -5%

Results for COc1ccc(CCNC(=O)Nc2ccc3c(c2)OCO3)cc1OC ?
Shiga inhibitor: 11; Sm TGR inh: -7%; CHX counter: 6; FBPA Giardia inh: 1%; LmPK inh: 0%; Tb PYK inh: -4%

Results for Brc1ccccc1-n1ncc2c1ncn1nc(Cc3ccccc3)nc21 ?
Sm TGR inh: 7%; Tb PYK inh: 2%

What do the screens show for `S=C(NCCc1ccc(Cl)cc1)NC1CCCCC1`?
Shiga inhibitor: 103*; Sm TGR inh: 13%; CHX counter: 56*; FBPA Giardia inh: -21%; LmPK inh: -5%; Tb PYK inh: -9%

Results for CC(C)(C)c1ccc(/C=N/Nc2cccc(C(=O)O)c2)cc1 ?
Shiga inhibitor: active; Sm TGR inh: 5%; CHX counter: 104*; FBPA Giardia inh: -2%; LmPK inh: -1%; Tb PYK inh: -2%

What do the screens show for `CCCCNc1nc2cccnc2s1`?
Shiga inhibitor: 62*; Sm TGR inh: 2%; CHX counter: 22*; FBPA Giardia inh: 1%; LmPK inh: -1%; Tb PYK inh: 10%

Results for COc1ccc(NC(=O)N2CCCC(c3nc(-c4ccc(OC)cc4)no3)C2)cc1 (configuration not stated) ?
Shiga inhibitor: 55; Sm TGR inh: -27%[57.1 µM]; CHX counter: 40*; FBPA Giardia inh: 0%; LmPK inh: 1%; Tb PYK inh: -3%

How did O=[N+]([O-])c1cnccc1-n1nnc2ccccc21 do in these assays?
Tb PYK inh: 3%

How did COc1ccc(-c2cc(=O)oc3cc(OCC(C)=O)ccc23)cc1 do in these assays?
Shiga inhibitor: 3; Sm TGR inh: -1%; CHX counter: -2; FBPA Giardia inh: -1%; LmPK inh: -4%; Tb PYK inh: -16%

Results for O=C(Nc1cccc(S(=O)(=O)NC2=NCCCCC2)c1)c1cc(-c2ccncc2)nc2ccccc12 ?
Shiga inhibitor: -3; Sm TGR inh: 4%; CHX counter: 8; FBPA Giardia inh: 0%; LmPK inh: 1%; Tb PYK inh: -6%

How did Cc1ccccc1CN1C[C@@H]2C[C@@H](c3cnc(N4CCOCC4)s3)N3CCC[C@@]23C1=O do in these assays?
Shiga inhibitor: -9; Sm TGR inh: 16µM*; CHX counter: -6; FBPA Giardia inh: -23%; LmPK inh: -2%; Tb PYK inh: -5%
